# Screening data deposited in PubChem by National Center for Advancing Translational Sciences (NCATS).
# Rab9 prom act: qHTS Assay for Rab9 Promoter Activators. Huh7 Rab9 promoter-luciferase reporter, luminescence, 24 h. Potency, µM (top dose mostly 9.22 µM), inactives show top-dose activation, negative = inhibition, actives largely listed as activators. actives 2.8% (n = 320,000). AID 485297, 2010; further: % of control where 0% means no effect; nearly all actives have a fitted effect of over 60% in size
#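 Luminescence from Amplite-detected luciferase (10 minutes, ambient) reports Rab9 promoter activation. Before that, stable Rab9-luciferase Huh7 cells (1500/well, reduced-serum OP-MEM I plus 10% FBS) were exposed to compound for 24 hours at 37C.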
# FLuc counter: qHTS profiling assay for firefly luciferase inhibitor/activator using purifed enzyme and Km concentrations of substrates (counterscreen for miR-21 project) | purified FLuc, Km substrates, luminescence inhibition | actives 6.9% (n = 360,000) | Luciferin 4-monooxygenase (Photinus pyralis), P08659 | Potency, µM (top dose mostly 57.5 µM), for inactives: at the top dose activity change, negative = inhibition, actives largely listed as inhibitors | AID 588342, 2011;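 further: plate controls were vehicle for no effect and reference inhibitor for full effect; nearly all actives have a fitted effect of over 55% in size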
# Target sequence (P08659 whole entry, looked up): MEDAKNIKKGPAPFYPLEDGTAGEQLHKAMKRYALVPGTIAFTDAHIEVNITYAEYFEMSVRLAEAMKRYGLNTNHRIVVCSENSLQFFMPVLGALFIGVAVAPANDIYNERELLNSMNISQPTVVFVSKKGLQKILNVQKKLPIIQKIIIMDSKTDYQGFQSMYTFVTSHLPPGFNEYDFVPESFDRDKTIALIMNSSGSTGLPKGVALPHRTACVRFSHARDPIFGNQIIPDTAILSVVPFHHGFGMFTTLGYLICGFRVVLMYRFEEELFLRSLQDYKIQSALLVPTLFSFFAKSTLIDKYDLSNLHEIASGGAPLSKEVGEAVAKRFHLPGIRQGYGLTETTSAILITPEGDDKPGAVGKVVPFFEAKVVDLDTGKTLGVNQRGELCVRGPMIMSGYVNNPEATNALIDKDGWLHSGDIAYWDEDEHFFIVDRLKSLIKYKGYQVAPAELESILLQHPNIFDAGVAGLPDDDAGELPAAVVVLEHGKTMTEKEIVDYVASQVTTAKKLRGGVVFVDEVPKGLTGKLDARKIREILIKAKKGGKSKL
#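 Purified P. pyralis luciferase (10nM final) with 10uM D-luciferin and 10uM ATP (Km levels) in 50mM Tris acetate pH 7.5, 10mM Mg acetate, 0.01% Tween-20, 0.05% BSA; qHTS 6-point titration, ~60 µM downward; luminescence read.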
# ELG1 DNA repair: qHTS screen for small molecules that inhibit ELG1-dependent DNA repair in human embryonic kidney (HEK293T) cells expressing luciferase-tagged ELG1. Potency, µM (doses to about 46.1 µM), for the others: top-dose activity change, negative = inhibition, most hits filed as inhibitors. actives 2.3% (n = 330,000). HEK293T ELG1-luciferase reporter, luminescence, 16 h; DNA damage induced by 5-fluorouridine; further: on the % scale 0 is the no-effect control and ±100 the full control effect; nearly all actives have a fitted effect of over 55% in size
#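 Reporter activity after DNA damage by 5-fluorouridine is monitored. Compound-treated cells incubate 16 hr at 37 °C, then ONE-Glo is added for 30 min before luminescence reading.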
# NPC1 prom act: qHTS Assay for NPC1 Promoter Activators. actives 2.4% (n = 320,000). Huh7 NPC1 promoter luciferase reporter, 24 h. AID 485313, 2010. Potency, µM (titrated, usually from 9.22 µM), inactives show at the highest dose activation, hits mostly activators; further: % of control where 0% means no effect; nearly all actives have a fitted effect of over 60% in size
#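 Compounds in DMSO were transferred onto Huh7 NPC1-luciferase reporter cells pre-incubated 2 h; after 24 h at 37 °C, Amplite reagent was dispensed and luminescence recorded 10 min later.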
# ELG1 genotox: qHTS screen for small molecules that induce genotoxicity in human embryonic kidney (HEK293T) cells expressing luciferase-tagged ELG1; actives 1.3% (n = 330,000); Potency, µM (titrated, usually from 46 µM), for the others: at the top dose activity change, positive = activation, actives largely listed as activators; HEK293T ELG1-luciferase reporter, luminescence, 16 h; AID 504466, 2011; further: % of control where 0% means no effect; nearly all actives have a fitted effect of over 60% in size
#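 HEK293T cells expressing luciferase-tagged ELG1 were treated with compound or DMSO for 16 hr at 37°C. Luciferase activity was then read after 30 min with ONE-Glo at room temperature; rising signal flags genetic stress.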
# SMN2 splice up: qHTS Assay for Enhancers of SMN2 Splice Variant Expression; HEK293 SMN2-luciferase splicing reporter, luminescence, 30-36 h; Potency, µM (titrated, usually from 46.1 µM), for inactives: top-dose activity change, positive = activation, usual class: activators; actives 2.8% (n = 210,000); further: % of control where 0% means no effect; nearly all actives have a fitted effect of over 55% in size
#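 HEK293 cells carry an SMN2 […]–luciferase reporter in which exon 7 inclusion puts luciferase in frame. Cells were plated 10-12 h before compound addition, then incubated 30-36 h at 37C. ONE-Glo luminescence was read; sodium butyrate at 4.5 mM final served as control.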
# * marks the source's active call; other numbers are inactive results; ? = inconclusive; . = no result shown; [ ] = remark or other dose. In the library only some 9.2% were active in any assay of this set; here they are far more common. The call rests on the fitted dose curve; in most records, active means well fitted curve in the direction sought with a large enough effect; inconclusive means small, poorly fitted or top-dose-only effect, or another doubt; inactive means no such curve, though single readings can be large; an effect the other way counts as inactive or inconclusive. Potency means the concentration at half of the fitted maximal effect.
SMILES,Rab9 prom act,FLuc counter,ELG1 DNA repair,NPC1 prom act,ELG1 genotox,SMN2 splice up
Cc1ccc(C(=O)NCC(=O)Nc2cc(C)ccn2)cc1,11%,27µM*,?,5%,?,.
Cc1cccc(-c2nc(S(=O)(=O)c3ccccc3)c(N3CCN(c4ccccc4)CC3)o2)c1,.,-1%,.,.,.,-3%
O=C(COC(=O)c1cnccn1)Nc1ccc2c(c1)OCO2,0%,0%,13%,0%,-1%,-14%
Cc1ccc(S(=O)(=O)Nc2ccc(S(=O)(=O)Nc3nccs3)cc2)c([N+](=O)[O-])c1,9%,0%,10%,-12%,6%,.
CCOc1cc(S(=O)(=O)NCCCN2CCOCC2)c(C)cc1C,-2%,3%,-10%,-8%,7%,.
Oc1ccc(Cl)cc1CNc1ccc(Br)cn1,1%,19µM*,?,0%,?,.
CCOC(=O)Cc1csc(NC(=O)c2cccs2)n1,20%,19µM*,?,17%,?,-4%
O=C(Nc1ccc2c3c(cccc13)CC2)c1ccc(Br)o1,29%,19µM*,?,19%,?,2%
COc1ccc(-c2noc(CN(C(=O)C(C)(C)C)C(C)C)n2)cc1,26%,?,?,18%,15µM*,4%
O=C(Nc1ccccn1)c1ccc(S(=O)(=O)N2CCCCC2)cc1,?,13µM*,?,?,9.2µM*,.
O=C(Nc1ccccc1)N1CCN(C(=O)c2nsc3ccccc23)CC1,.,-6%,.,.,.,.
CC(C)Oc1ccc(CCC(=O)NNC(=O)c2ccccc2C(=O)O)cc1,-2%,-8%,?,6%,2%,.
CC(=O)NCCC(=O)Nc1nc2ccc(Oc3ccccc3)cc2s1,0.89µM*,6.7µM*,?,1.4µM*,3.7µM*,.
COc1ccc(-c2cn(CCC(=O)O)c(-c3ccncc3)n2)cc1,-1%,?,1%,-1%,0%,.
Cn1cccc1/C=N/NC(=O)c1cc(-c2cccs2)nc2ccccc12,-9%,13µM*,?,-16%,-5%,0%
c1ccc2c(c1)oc1c(N3CCN(Cc4ccc5c(c4)OCO5)CC3)ncnc12,-12%,17µM*,?,0%,18µM*,-67%
COC(=O)c1ccc(OCC(=O)c2ccccc2OC)cc1,26%,?,?,13%,15%,-25%
Cc1ccc(/C=C/C(=O)CCC(=O)O)cc1,?,6.7µM*,?,22%,13%,.
Cc1ccc(CC(=O)Nc2ncc([N+](=O)[O-])s2)cc1,?,15µM*,?,?,18%,13µM*
O=C(c1cnn(C(=O)c2ccco2)c1)c1ccccc1O,.,.,-15%,.,-1%,.
COc1ccc(-c2cc(CNS(=O)(=O)c3ccc(NC(C)=O)cc3)on2)cc1,1%,-1%,-7%,0%,-4%,.
Cc1ccc(NC(=O)C(=O)NCC(c2ccc3c(c2)OCO3)N2CCOCC2)cc1C (centres undefined),.,1%,.,.,.,.
CC(OC(=O)c1cccc(-n2cnnn2)c1)C(=O)NC1(C#N)CCCCC1 (centres undefined),-2%,5%,8%,10%,5%,.
COc1ccc(C(=O)NCc2nnc(SCC(=O)NC3CCCC3)o2)cc1,-4%,0%,?,0%,1%[9.26 µM],.
O=C(Nc1cccc(-c2nc3ccccc3o2)c1)c1ccc(-c2ccc(Br)cc2)o1,.,?,.,.,.,-3%
SMILES,Rab9 prom act,FLuc counter,ELG1 DNA repair,NPC1 prom act,ELG1 genotox,SMN2 splice up
C/C(CC(=O)Nc1ccc2ccccc2c1)=N\NC(=O)c1ccc(O)c(O)c1,12%,?,?,-1%,?,.
O=C(Nc1ccc(N2CCCCC2)cc1)c1cncc(Br)c1,?,6µM*,-11%,3.5µM*,4%,?
COc1ccc(S(=O)(=O)N2CCCCCC2)cc1C(=O)N1CCCCC1,-1%,17µM*,-6%,-6%,?,.
Cc1ccc(Nc2nnc(-c3ccc(N4CCOCC4)c([N+](=O)[O-])c3)c3ccccc23)cc1,-2%,-1%,?,-4%,-5%,-13%
Cc1cc(C)c(NC(=O)CCCn2c(C)c3cnn(-c4ccccc4)c(=O)c3c2C)c(C)c1,.,-10%,.,.,.,-19%
C=CCn1c(C)csc1=Nc1ccc(C(C)=O)cc1,?,19µM*,?,?,?,-17%
Cc1cc(C)cc(NC(=O)Cn2c(=O)n(C(C)C)c(=O)c3oc4ccccc4c32)c1,.,1%,.,.,.,.
CCN(CC)S(=O)(=O)c1ccc(N2CCOCC2)c(NC(=O)COc2ccccc2C)c1,-4%,4%,5.8µM*,0%,-2%,.
COc1ccc(CN2CCN(Cc3nc4ccccc4s3)CC2CCO)c(C)c1C (centres undefined),-21%,-1%,16µM*,-5%,3%,.
CCOC(=O)NNc1nncc2ccccc12,2%,-8%,-2%,0%,-6%,11%
Cn1cc([N+](=O)[O-])c(C(=O)N2CCN(Cc3ccc4c(c3)OCO4)CC2)n1,.,-3%,6%,-4%,10%,.
CC(=O)Nc1ccc(/C=N/NC(=O)c2cc3cc(C)ccc3nc2C)cc1,17%,6µM*,?,11%,?,-22%
CCc1ccccc1NC1=NCC(=O)N1Cc1ccc(OC)cc1,9%,1%,10%,-2%,3%,.
Fc1ccc(Nc2nc(-c3cccnc3)nc3ccccc23)cc1,.,.,.,.,.,-26%
CCOC(=O)Cc1csc(SCC(=O)c2c(N)n(CC(C)C)c(=O)n(C)c2=O)n1,-16%,3%,5.2µM*,-10%,-6%,-54%
COc1ccccc1C(=O)NC(C)c1nc2ccccc2[nH]1 (centres undefined),-6%,0%,16%,-2%,-1%,-10%
COc1ccc(C(=O)Nc2ccc3ccccc3c2)cc1,?,0.19µM*,?,0.089µM*,0.46µM*,.
O=c1[nH]c(S)c(/C=C2\C=Nc3ccccc32)s1,-2%,15µM*,0%,2%,6%,.
CCc1ccc2oc(C(=O)N3CCN(c4ccccc4OC)CC3)cc(=O)c2c1,-7%,?,?,-31%,0%,.
